Holding throughout (assay): NCI-60 one-dose screen, 48 h (100 = growth as untreated, 0 = no growth, -100 = all killed)
In assay [1] the test system is NCI-H226 lung. The settings on record: 10 µM.
Assay [2] concerns NCI-H322M lung. The settings on record: 10 µM.
Assay [3] relates to HOP-62 NSCLC. The settings on record: 10 µM.
In assay [4] the test system is HOP-92 NSCLC. The settings on record: 10 µM.
The subject of assay [5] is NCI-H522 lung. The settings on record: 10 µM unless noted.
The subject of assay [6] is A549/ATCC NSCLC. The settings on record: 10 µM.
Assay [7] concerns 786-0 renal. The settings on record: 10 µM.
Assay [8] relates to COLO 205 colon. The settings on record: 10 µM.
Assay [9] concerns DU-145 prostate. The settings on record: 10 µM unless noted.
Assay [10] has as its system MALME-3M melanoma. The settings on record: 10 µM.
Assay [11] deals with MDA-MB-231 breast. The settings on record: 10 µM.
In assay [12] the test system is RXF 393 renal. The settings on record: 10 µM unless noted.
For assay [13], the system named is SF-268 CNS. The settings on record: 10 µM.
Assay [14] relates to SF-295 CNS. The settings on record: 10 µM.
Assay [15] relates to SF-539 CNS. The settings on record: 10 µM.
For assay [16], the system named is UACC-257 melanoma. The settings on record: 10 µM.
Assay [17] has as its system M14 melanoma. The settings on record: 10 µM.
In assay [18] the test system is K-562 leukemia. The settings on record: 10 µM.
The subject of assay [19] is NCI-H460 lung. The settings on record: 10 µM.

“And” between values parts separate entries of the source, which are not always exact repeats. Equal entries are not always repeated. The panel holds about 83,000 compounds, 20% with a hit somewhere; the sample as a whole holds those more often.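 Compound tested at a single concentration for 48 hours in 96-well plates; a percent growth value below 10 was scored as active.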 Values without a mark were called inactive. The source made the active and inactive calls.

As to `Oc1ccc(N=Nc2ccccn2)c(O)c1`, the growth in assay [1] was 21.1%; in [2], 31.6%; in assay [3] it was 15.8%; in [4] it was 57.6%; in assay [5], 29.3%; in [6], 17.5%. In addition, the growth in assay [7] was 10.3%; in [8], 8.83% (active); in [9] it was 24.5%; in assay [10], 36.1%; in assay [11], 35.7%; in assay [12], 43.4%. The growth was 20.6% in assay [13]; 20% in assay [14]; 13.1% in [15]; 3.09% (active) in assay [16]; -6.58% (active) in assay [17].
As to `O=C1C=CC(=CC=C2C=CN(CCCCCCCCCCCO)C=C2)C=C1`, the growth was 59.6% in assay [1]; 92.4% in assay [2]; 44.5% in [3]; 24% in [4]; 18.2% in assay [5]; 46.3% in [6]. In addition, the growth is 67.2% in assay [7]; -42.6% (active) in assay [8]; 44.3% in [9]; 24.7% in [18]; 41.6% in assay [10]; 69.2% in assay [12]. Also, the growth in assay [14] was 45.3%; in assay [15], 41.4%; in [16], 4% (active); in [17] it was 45.4%.
As to `CC(C)(C)CC(C)(C)c1ccc(OCCO)cc1`, the growth is 105% in assay [1]; 115% in assay [2]; 110% in assay [3]; 96.4% in [6]; 109% in assay [7]; 110% in assay [8]. In addition, the growth in [9] is 111%; in assay [18], 93.4%; in assay [10], 158%; in assay [11], 106%; in [12], 119%; in assay [13] it was 108%. In addition, the growth in [14] is 109%; in assay [15], 96.8%; in assay [16] it was 108%; in [17], 112%.
On to `OC(CN1CCCC2CCCCC21)c1cc2ccccc2c2ccccc12` (stereo unspecified), for which the growth in [1] is 39.3%; in assay [2], 49.4%; in assay [3], 11.2%; in assay [19] it was 7.08% (active); in assay [4], 25.1%; in [5], 80.1%. Moreover, the growth in assay [6] is 51.5%; in [7] it was -11.6% (active); in [8] it was -73.2% (active); in [9] it was 40.3%; in assay [18], -14.4% (active); in [10], 17.7%. In addition, the growth in [11] was -11.2% (active); in [13], 45.7%; in [14] it was -3.44% (active); in assay [15] it was 27.8%; in assay [16], 22.7%; in [17] it was -69.8% (active).
As for `Clc1cc(Cl)c(Cl)nn1`, the growth in assay [1] is 99.8%; in [2], 109%; in assay [3] it was 94.2%; in [4], 91.9%; in assay [5], 80.7%; in [6], 57.9%. Moreover, the growth in assay [7] is 99.4%; in [8], 120%; in [9], 115%; in assay [18] it was 106%; in assay [10], 109%; in assay [11] it was 105%. Also, the growth in assay [12] was 122%; in assay [13], 101%; in [14] it was 107%; in assay [15], 100%; in assay [16], 70.4%; in [17], 93%.
As for `O=C(Nc1ccc(C(=O)O)c(O)c1)c1ccccc1`, the growth in assay [1] is 101%; in [2] it was 100% and 97.7%; in assay [3] it was 95.3% and 91.7%; in [4], 81.4% and 103%; in [5], 93.3% and 89.8%; in assay [6] it was 101% and 95.6%. Also, the growth in [7] was 109% and 97%; in [8] it was 102% and 130%; in assay [9], 108% and 126%; in assay [18] it was 101% and 102%; in assay [10] it was 88.5% and 92.3%; in assay [11] it was 98.5% and 104%. In addition, the growth in [12] was 112% and 107%; in assay [13], 108% and 121%; in [14], 106% and 95.1%; in assay [15] it was 98% and 104%; in assay [16] it was 98.5% and 94.3%; in assay [17] it was 106% and 99.6%.
As for `CO[C@H](C(=O)[C@@H](O)[C@@H](C)O)[C@@H]1Cc2cc3cc(OC4CC(OC5CC(O)C(O)C(C)O5)C(O)C(C)O4)c(C)c(O)c3c(O)c2C(=O)[C@H]1OC1CC(OC2CC(OC3CC(C)(O)C(O)C(C)O3)C(O)C(C)O2)C(O)C(C)O1` (stereo partly specified), the growth is 10.8% in assay [1]; 5.87% (active) in assay [2]; 7.51% (active) in assay [3]; -1.5% (active) in assay [4]; -44.7% (active) in [5]; 2.67% (active) in assay [6]. Also, the growth in [7] is 2.93% (active); in assay [8], -67.5% (active); in [9], 24.7%; in assay [18], 6.76% (active); in assay [10], -54.6% (active); in assay [11], 14.6%. Further, the growth in [12] is 5.86% (active); in [13] it was 12.3%; in [14] it was 19.1%; in [15], -20.2% (active); in [16], 4.4% (active); in assay [17] it was -71.5% (active).
